The values below come from PubChem BioAssay (Tox21).

Inconclusive results are not listed. Unmarked numbers belong to inactive results. Activity calls are given as the source filed them. Calls follow the shape of the dose curve; as a rule, active = well fitted activation curve with a large enough effect in the repeat runs; inconclusive = weak or mixed curves; inactive = flat fitted curve, though single readings scatter.
% is scaled to controls: 0 for no effect and ±100 for the full control effect.

A short description of this assay: Caspase-3/7 induction in HepG2 cells by small molecules, qHTS assay (AID 1346978). Also: nearly all actives have a fitted effect of over 15% in size. The note with it: HepG2 caspase-3/7 activation, Caspase-Glo luminescence, 17 h; series mostly up to 92.4 µM. An excerpt: National Center for Advancing Translational Sciences [NCATS] NIH Chemical Genomics Center [NCGC] U.S. Environmental Protection Agency [EPA] National Institutes of Environmental Health Sciences [NIEHS] National Toxicology Program [NTP] Assay overview: Apoptosis is a process of programmed cell death and plays a central role in the development of multicellular organisms. It is a highly regulated process and induces cell death by activating caspases, which are the members of cysteine aspartic acid-specific protease (caspase) family. Caspases involved in apoptosis are classified by their mechanism of action as initiator caspases (caspase-2, -8, -9 and -10) and executioner caspases (caspase-3, -6, and -7). Inhibition of apoptosis results in number of cancers, autoimmune diseases, inflammatory diseases and viral infection. To identify small molecule compounds that induce apoptosis, a homogeneous, luminescent Caspase-Glo 3/7 assay was used. Wild type HepG2 cells were used to screen Tox21 libraries for identifying caspase-3/7 activity inducers.
Assay Protocol Summary: HepG2 cells were dispensed at 2,000 per well in 5uL of culture medium into white solid bottom 1536-well plates (Corning Life Sciences, Corning, NY) using a Multidrop Combi (Thermo Scientific, Waltham, MA) dispenser. The assay plates were incubated at 37 C and 5% CO2 for 5hr, and then 23nL of compounds dissolved in DMSO and positive control were transferred using a Pintool station (Wako, San Diego, CA). The assay plates were incubated at 37C and 5% CO2 for 17hr. For caspase-3/7 activity read, 4uL of Caspase-Glo 3/7 reagent (Promega Corporation, Madison, WI) was added to each well of the assay plates using Flying Reagent Dispenser (FRD, Aurora Discovery, San Diego, CA) and incubated the assay plates at room temperature for 30min. The luminescence signal was quantified using a ViewLux plate reader (Perkin Elmer, Shelton, CT).
(qHTS replaces the single test concentration by a dilution series.)
In the case of `O=C(O)CNC(=O)c1ccccc1`, the call was inactive.

With `COC(=O)Nc1ccc(Cl)c(Cl)c1`, the call was inactive.

Turning to `C[C@@H]1CCC[C@H](C)N1`, the compound was called inactive. Still for that read-out and setting: the entry for `CC[N+](CC)(CC(=O)Nc1c(C)cccc1C)Cc1ccccc1` (tested in a mixture with another compound) is “inactive”. As to `NCCCC[C@H](N[C@@H](CCc1ccccc1)C(=O)O)C(=O)N1CCC[C@H]1C(=O)O`, the call was inactive. Same read-out and setting: the entry for `COc1cc(-c2ccc(=O)[nH]n2)ccc1OC(F)F` is “inactive”; for `COc1cccc(OC)c1C(=O)N[C@@H]1C(=O)N2[C@@H]1SC(C)(C)[C@@H]2C(=O)O` it is “inactive”. The same measure, in the same setting: in the case of `NC(=O)NC1N=C([O][Al])NC1=O` (stereo not given) it was “inactive”; in that of `CCCOC(=O)CC`, “inactive”. With `O=C1NC(=O)C2CC=CCC12` (stereo not given), the outcome was inactive. For the compound `CNCC(O)c1ccc(O)c(O)c1` (stereo not given), the compound was classed as inactive. The same measure, in the same setting: the entry for `[Ca+2]` is “inactive”. Same read-out and setting: in the case of `C=C(C)C(=O)OCCOCCOCCOCCOC(=O)C(=C)C` it was “inactive”; in that of `C=C(C)C(=O)OCC1CCCO1` (stereo not given), “inactive”.

For the compound `CCNS(=O)(=O)c1ccc(C)cc1`, the result was inactive. On the same count and under the same terms, the entry for `C=COCC1CCC(COC=C)CC1` (stereo not given) is “inactive”; for `Cc1ccccc1N=C(N)N=C(N)N` it is “inactive”. Still for that read-out and setting: in the case of `CC1OC1C1CCC2(C)OC2C1` (stereo not given) it was “inactive”; in that of `CC(N)C12CC3CC(CC(C3)C1)C2` (stereo not given), “inactive”. For the compound `CCN[C@@H]1C[C@H](N)[C@@H](OC2OC(CN)=CCC2N)[C@H](O)[C@H]1O[C@H]1OC[C@](C)(O)[C@H](NC)[C@H]1O` (stereo not given in full), the caspase activation is 0.0658% [at 0.349 µM]. As to `C[C@H]1[C@H](NC(=O)/C(=N/OC(C)(C)C(=O)O)c2csc(N)n2)C(=O)N1S(=O)(=O)O` (stereo in doubt), the outcome was inactive. As for `CCCCOCCOC(=O)CCCCCCCCC(=O)OCCOCCCC`, the compound was called inactive.

For the compound `C[N+](C)(CCOc1ccccc1)Cc1cccs1`, the compound was classed as inactive.

For `C[N+]12CCC(CC1)C(OC(=O)C(O)(c1ccccc1)c1ccccc1)C2` (stereo not given), the call was inactive. The same measure, in the same setting: the entry for `O=C(O)CNC(=O)c1ccc(CO)o1` is “inactive”. Same read-out and setting: in the case of `Cc1ccc(C(=O)c2ccc(CC(=O)O)n2C)cc1` it was “inactive”. Still for that read-out and setting: the entry for `NS(=O)(=O)Cc1noc2ccccc12` is “inactive”; for `C=CN1CCCCCC1=O` it is “inactive”. As for `CN(C)CCN(C)CCN(C)C`, the outcome was inactive.

For the compound `O=C(c1ccccc1)C1(O)CCCCC1`, the compound was classed as inactive. The same measure, in the same setting: the entry for `CCCCN(CCC(=O)OCC)C(C)=O` is “inactive”; for `O=C1CCCCCCCCCCCCCCO1` it is “inactive”; for `Nc1ccncc1N` it is “inactive”. In the case of `CC(C(=O)O)c1cccc(Oc2ccccc2)c1` (stereo not given), the compound was called inactive. Regarding `COc1cc(C(=O)OC(COCCC(C)C)CN2CCOCC2)cc(OC)c1OC` (stereo not given), the outcome was inactive. Still for that read-out and setting: the entry for `CCCCCCCCCCCCCCCCCCO` is “inactive”; for `O=S(=O)(O)c1cccc(S(=O)(=O)O)c1` it is “inactive”.

Take `O=S(=O)(O)c1cccc2c(S(=O)(=O)O)cccc12`: the call was inactive. Still for that read-out and setting: the entry for `COc1ccc2cc1Oc1cc3c(cc1OC)CC[N+](C)(C)[C@H]3Cc1ccc(cc1)Oc1c(OC)c(OC)cc3c1[C@@H](C2)[N+](C)(C)CC3` is “inactive”; for `CCN(C=O)CC` it is “inactive”.
